Bioassay records: PubChem BioAssay, National Center for Advancing Translational Sciences (NCATS)
A selection: hits, their analogues and other compounds. The true share with any hit is near 2.2%.
LDHA inh: qHTS assay for inhibitors of human lactate dehydrogenase. activity change, % (values are at about 110 or 230 µM). purified LDHA, NADH/diaphorase-resazurin fluorescence; active compounds read low. 480,000 tested, 0.15% active. L-lactate dehydrogenase A chain (Homo sapiens), P00338; in the data active means activity change below about -30%; inconclusive means mostly about -25% to -30%;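 further: plate controls were DMSO wells for no effect and wells without enzyme for full effect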
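Human LDH5 (2 nM) was incubated with 0.06 mM NADH and 0.2 mM pyruvate for 5 min at room temperature in Tris pH 7.4. Remaining NADH was coupled through diaphorase/resazurin, and resorufin fluorescence was read at 0 and 20 min.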
TGFb inhibitor: qHTS for Inhibitors of TGF-b; HepG2 CAGA-GFP TGF-b/SMAD3 reporter, GFP fluorescence, 18 h; TGF-beta stimulated, 500 pg/mL final; Potency, µM (series often up to 46.1 µM), without a hit: at the top dose activity, negative = inhibition, most hits filed as inhibitors; 410,000 tested, 1.2% active; further: potency means the concentration at half of the fitted maximal effect; on the % scale 0 is the no-effect control and ±100 the full control effect; nearly all actives have a fitted effect of over 65% in size
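Read-out: total well GFP (ex488/em500-530) summed from mean per-cell fluorescence. Cells: HEPG2 CAGA-GFP, 1% FBS DMEM, 18 h at 37 degrees C with 500 pg/mL final TGF-beta. Unstimulated wells served as the full-inhibition control; stimulated DMSO wells = 0%.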
HepG2 tox-1: qHTS for Inhibitors of TGF-b: Cytotox Counterscreen. HepG2 CAGA-GFP viability, ATP luminescence, 18 h. Potency, µM (doses to about 46.1 µM), for the others: at the highest dose activity change, negative = cytotoxicity, hits mostly cytotoxic. 410,000 tested, 0.76% active. AID 588856, 2011; further: potency means the concentration at half of the fitted maximal effect
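CellTiter-Glo luminescence gave cytotoxicity after 18 hours at 37 degrees C. The cells were HepG2 CAGA-GFP in 1% FBS DMEM, stimulated with 500 pg/mL TGF-beta after compound addition. %Activity was normalised to no-cell wells (complete cell-killing) and DMSO (no toxicity), and curves were fitted and classified.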
S2 tox: Viability Counterscreen for Primary qHTS for Inhibitors of ATXN expression; Potency, µM (highest dose often 56.7 µM), actives largely listed as cytotoxic; S2 cells (HEK-293 line with an ATXN2-luciferase reporter) viability, CellTiter-Fluor protease fluorescence, 24 h; 400,000 tested, 0.49% active; AID 651635, 2014; further: potency means the concentration at half of the fitted maximal effect; nearly all actives have a fitted effect of over 40% in size
ATXN2 expr inh: Primary qHTS for Inhibitors of ATXN expression; Potency, µM (titrated, usually from 57 µM), for the others: top-dose activity change, negative = inhibition, most hits filed as inhibitors; 360,000 tested, 0.72% active; HEK-293 ATXN2-luciferase reporter, luminescence, 24 h; further: potency means the concentration at half of the fitted maximal effect; on the % scale 0 is the no-effect control and ±100 the full control effect; nearly all actives have a fitted effect of over 55% in size
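ATXN2-luciferase reporter cells (luciferase flanked by upstream and downstream ATXN2 gene portions) were treated 24 h at 37 °C with compounds at up to 57 uM. SteadyGlo luminescence gave expression; GF-AFC fluorescence gave viability.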
IDH1 R132H inh: qHTS for Inhibitors of mutant isocitrate dehydrogenase 1 (IDH1): qHTS; Isocitrate dehydrogenase [NADP] cytoplasmic (Homo sapiens), O75874; IDH1-R132H enzyme, NADPH consumption, diaphorase/resazurin fluorescence; Potency, µM (top dose mostly 76.6 µM), for inactives: at the highest dose activity change, negative = inhibition, most hits filed as inhibitors; 390,000 tested, 0.093% active; AID 602179, 2012; further: potency means the concentration at half of the fitted maximal effect; on the % scale 0 is the no-effect control and ±100 the full control effect; nearly all actives have a fitted effect of over 65% in size
Target sequence (O75874 whole entry R132H, stated change not applied): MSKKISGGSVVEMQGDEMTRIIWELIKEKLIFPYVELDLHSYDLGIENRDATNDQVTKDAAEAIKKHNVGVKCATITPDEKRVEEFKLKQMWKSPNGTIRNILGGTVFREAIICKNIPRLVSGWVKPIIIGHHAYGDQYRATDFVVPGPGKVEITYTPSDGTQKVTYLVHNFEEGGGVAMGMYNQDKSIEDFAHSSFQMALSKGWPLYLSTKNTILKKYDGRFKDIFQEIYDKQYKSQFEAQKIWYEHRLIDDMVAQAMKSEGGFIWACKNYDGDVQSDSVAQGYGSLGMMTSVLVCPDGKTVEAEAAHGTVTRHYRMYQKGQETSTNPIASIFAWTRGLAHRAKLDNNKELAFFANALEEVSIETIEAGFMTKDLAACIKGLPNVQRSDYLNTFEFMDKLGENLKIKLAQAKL
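IDH1-R132H (0.5 ug/mL) preincubated 30 min with compound, then NADPH (0.016 mM) and alpha-KG (2 mM) added; 80 min at RT, pH 7.5. Remaining NADPH coupled via diaphorase/resazurin to fluorescence (540/590 nm); concentration-response curves normalized to no-enzyme control.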
TGFb CAGA inh: qHTS for Inhibitors of TGF-b: Confirmation of Cherry Picks; shares compounds with TGFb inhibitor; HepG2 CAGA-GFP TGF-b reporter, GFP fluorescence, 18 h; cells stimulated with TGF-beta, 500 pg/mL; Potency, µM (highest dose often 46.1 µM), for inactives: top-dose activity, negative = inhibition, hits mostly inhibitors; 1,600 tested, 63% active; AID 720534, 2013; further: potency means the concentration at half of the fitted maximal effect; on the % scale 0 is the no-effect control and ±100 the full control effect; nearly all actives have a fitted effect of over 65% in size
HepG2 tox-2: qHTS for Inhibitors of TGF-b: Cytotox Counterscreen for Cherry Picks | shares compounds with TGFb inhibitor | HepG2 CAGA-GFP viability, ATP luminescence, 18 h; cells stimulated with TGF-beta, 500 pg/mL | Potency, µM (series often up to 46.1 µM), without a hit: at the highest dose activity, negative = cytotoxicity, most hits filed as inhibitors | 1,600 tested, 27% active | AID 720535, 2013; further: potency means the concentration at half of the fitted maximal effect; on the % scale 0 is the no-effect control and ±100 the full control effect; nearly all actives have a fitted effect of over 70% in size
CCL64 TGFb inh: qHTS for Inhibitors of TGF-b: CCL64 Cells Orthogonal Assay for Cherry Picks; shares compounds with TGFb inhibitor; CCL64 CAGA-GFP reporter, TGF-b stimulated, GFP fluorescence, 18 h; Potency, µM (highest dose often 46.1 µM), for inactives: at the top dose activity, negative = inhibition, most hits filed as inhibitors; 1,600 tested, 41% active; AID 720536, 2013; further: potency means the concentration at half of the fitted maximal effect; nearly all actives have a fitted effect of over 65% in size
TGFb COP inh: qHTS for Inhibitors of TGF-b: Hit Validation in HepG2 Cells using COP promoter | shares compounds with TGFb inhibitor | HepG2 COP-GFP TGF-b reporter, GFP fluorescence, 18 h; cells stimulated by added recombinant TGF-beta | Potency, µM (top dose mostly 46.1 µM), for the others: at the highest dose activity, negative = inhibition, most hits filed as inhibitors | 1,600 tested, 3% active; further: potency means the concentration at half of the fitted maximal effect; nearly all actives have a fitted effect of over 70% in size
The depositor's hits bear a star; i = inactive; u = inconclusive; x = no result shown; ! = repeats disagree; [ ] = remark or other dose. Unless noted, the call rests on the fitted dose curve; in most records, active means well fitted curve in the direction sought with a large enough effect; inconclusive means small, poorly fitted or top-dose-only effect, or another doubt; inactive means no such curve, though single readings can be large; an effect the other way counts as inactive or inconclusive.

SMILES	LDHA inh	TGFb inhibitor	HepG2 tox-1	S2 tox	ATXN2 expr inh	IDH1 R132H inh	TGFb CAGA inh	HepG2 tox-2	CCL64 TGFb inh	TGFb COP inh
Cc1cccc2c1OC(=O)CC2c1ccccc1 (configuration not stated)	-13	x	x	x	x	x	x	x	x	x
CCN(C[C@H]1N[C@@](Cc2ccccc2)(C(=O)OC)[C@H]2C(=O)N(Cc3ccccc3)C(=O)[C@@H]12)C(=O)Nc1ccc(F)cc1	-2	13µM*	-6%	u	-18%	-1%[38.3 µM]	23µM*	-17%	u	-2%
CC(=O)Nc1sc(N/N=C/c2ccccc2)nc1-c1ccc(C)cc1	2	-1%	-10%	i	14%	-5%	x	x	x	x
O=C(N/N=C/c1ccc[nH]1)c1ccc(COc2cccc3cccnc23)cc1	0	1.8µM*	2%	u	7.5µM*	5%	18µM*	u	2.1µM*	67%
COc1ccc(N2CCN(C(=O)c3nc(SC)ncc3Cl)CC2)cc1	7	16%	2%	i	-8%	8%	x	x	x	x
CSc1nc2[nH]c(=O)[nH]c2c(=O)[nH]1	-5	0%	3%	i	-17%	-15%	x	x	x	x
Cn1cc(Cl)c(C(=O)Nc2nc3ccc(Cl)cc3s2)n1	-13	7%	-40%	i	54%	3%	x	x	x	x
CCOC(=O)c1c(C)[nH]c(CCC(=O)Nc2cc(Cl)ccc2OC)c1C	-2	u	-12%	x	x	-17%	x	x	x	x
NC(=O)c1cccc(-c2ccnc3c2CC(C(=O)Nc2cccc(C(F)(F)F)c2)O3)c1 (configuration not stated)	-1	13µM*	-27%	i	u	x	21µM*	-28%	7%	31%
COc1ccccc1CNS(=O)(=O)c1ccc2c(c1)CC(C)N2C(=O)C1CCC1 (configuration not stated)	3	14µM*	-15%	i	-18%	8%	18µM*	-19%	-24%	13%
O=C(NC(c1ccccc1)c1ccc2ccccc2n1)C1CCN(CCOc2ccc(Cl)cc2)CC1 (configuration not stated)	-2	7.1µM*	11µM*	28µM*	28µM*	x	6.5µM*	5.2µM*	3.7µM*	u
N#Cc1c(-c2ccc(Cl)cc2)cc(-c2ccccc2)nc1SCC(=O)O	-9	u	-67%	u	x	-9%	x	x	x	x
O=C(Oc1c(CN2CCOCC2)cc(Cl)c2cccnc12)c1ccccc1	-4	2.8µM*	2.8µM*	11µM*	8.9µM*	-2%	-6%	u	u	4%
CCOC(=O)CC1C(=O)NCCN1C(=O)Nc1ccc(Cl)cc1 (configuration not stated)	-4	-6%	-10%	u	1%	2%	x	x	x	x
O=C(Nc1nnc(-c2ccc3c(c2)CCCC3)o1)c1c(F)cccc1F	-6	3%	-11%	i	-2%	12%	x	x	x	x
CCc1cc(-c2[nH]ncc2-c2ccc(OC)cc2)c(O)cc1O	7	-27%	-28%	i	u	1%	x	x	x	x
COc1ccc(S(=O)(=O)Nc2cc(Sc3ncn[nH]3)c(O)c3ccccc23)cc1	22	3.2µM*	3.5µM*	x	x	x	12µM*	u	2.6µM*	u
CCOc1ccc(N(CC(=O)N/N=C/c2cc([N+](=O)[O-])ccc2Cl)S(C)(=O)=O)cc1	-3	7.9µM*	0%	i	-15%	20%	15µM*	-3%	u	16%
CCN(CC(=O)Nc1ccccc1C(=O)Nc1ccccc1)Cc1nc2ccccc2c(=O)[nH]1	-8	-23%	1%	i	-8%	12%	x	x	x	x
COc1ccc(/C=N/n2cnc3c([nH]c4ccc(F)cc43)c2=O)cc1CN1CCCC1	-4	7.1µM*	7.1µM*	i	x	1%	16µM*	23µM*	23µM*	u
CC(C)(C)OC(=O)NCCCCCNC(=O)c1[nH]cnc1C(=O)N[C@@H](CCCCNC(=O)OC(C)(C)C)C(=O)OC(C)(C)C	8	u	3%	u	u	4%	x	x	x	x
CC/C=C1/N=C2C(=O)N(C)C(=O)N=C2N(C)N1	10	u	-94%	x	x	x	x	x	x	x
O=C(Nc1nc(-c2ccccn2)cs1)c1ccc([N+](=O)[O-])o1	2	8.9µM*	-58%	u	u	7%	15µM*	16µM*	u	17%
CC(C)(C)C(=O)/C(=C/c1ccncc1)n1cncn1	-2	4.5µM*	14µM*	x	16µM*	10%	18µM*	13µM*	5.8µM*	u
CCn1c(/C=C/c2ccc(O)c(O)c2)nc2ccccc2c1=O	10	u	-36%	i	x	-7%	x	x	x	x
CCc1ccc(CNc2ccc3c(c2)ncn3CC)cc1	16	5%	2%	i	60%	8%	x	x	x	x
CCOC(=O)c1ccc(NC(=O)c2nc(S(=O)(=O)Cc3ccccc3)ncc2Cl)cc1	-3	3.5µM*	6.3µM*!	20µM*	u	-1%	4.6µM*	6.5µM*	2.3µM*	13µM*
Cc1nc([N+](=O)[O-])c(Br)n1CC(=O)c1ccccc1	-1	u	0%	i	-11%	-1%	x	x	x	x
